Source: PubChem (The Scripps Research Institute Molecular Screening Center)
TTR transcr act = TTR transcription activators in neuroblastoma reporter cells, primary screen, cell-based, luminescence, SH-SY5Y, TTR promoter Gaussia luciferase. activation, % at 16.7 µM. actives 1.3% (n = 92,000). 100% = recombinant luciferase protein wells;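 active = activation above the mean of all tested compounds plus 3 SD, cut at about 9.5% in these data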;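 note: cells exposed to compounds for one day before reading; 0% = median of all test compound wells on the plate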
HuH7 TTR inh = TTR promoter reporter inhibitors in hepatoma cells, counter-screen for TTR transcription activator project, cell-based, luminescence, HuH7 hepatoma; actives 4% (n = 1,100); AID 1117279, 2014; shares compounds with TTR transcr act; HuH7 TTR promoter-Gaussia luciferase reporter; inhibition, % at 16.7 µM;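 active = average inhibition above the solvent-only control wells' mean plus 3 SD, cut at about 15% in these data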;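 note: 0% = cells with DMSO only and 100% = cells with inhibitor control FD; inhibitors lower well luminescence so higher value means more inhibition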
TTR up confirm = TTR transcription activators, retest, confirmation, cell-based, luminescence, SH-SY5Y, triplicate. shares compounds with TTR transcr act. SHSY5Y TTR promoter Gaussia luciferase; 100% = purified Lucia enzyme wells, no cells. activation, % at 16.7 µM. 1,100 tested, under 10 active;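 active = mean activation above a set limit taken from the earlier primary screen, cut at about 11% in these data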;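 note: 0% = DMSO-treated cells and 100% = recombinant Lucia luciferase without cells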
* hit, by the source's call. The full list was thinned out, with hits kept by preference.

SMILES	TTR transcr act	others
Cc1cccc(C)c1OC(=O)CCN1C(=O)C2C3C=CC(C4CC34)C2C1=O (stereo not drawn)	-1
COC(=O)[C@]12CCCCC=C1N(Cc1ccc(OC)cc1)C(=O)[C@@H]2CC(=O)NCCC(C)C	-1
CCOc1cc(C2NC(=O)NC(C)=C2C(=O)OC(C)CC)cc(Br)c1O (stereo not drawn)	2
CC(C(=O)OCC(=O)NC1CCCC1)N1C(=O)c2ccccc2C1=O (stereo not drawn)	1
COC(=O)[C@]12C[C@H](CC(=O)N3CCSCC3)C(=O)N(CCc3ccc(OC)c(OC)c3)C1=C[C@H](COCc1ccccc1)O[C@@H]2C	-1
CCC(CC)C(=O)Nc1cc(=O)n(C)c(=O)n1C	-1
COc1cccc2cc(C(C)N(CCCN3CCOCC3)C(=S)Nc3c(C)cccc3C)oc12 (stereo not drawn)	1
CC1CC(=O)Nc2ccccc2N1C(=O)COc1cc(Cl)ccc1Cl (stereo not drawn)	1
COc1ccccc1NC(=O)Cc1csc(NC(=O)c2ccccc2)n1	-1
O=[N+]([O-])c1cccc(-c2noc3c2-c2nc(Cc4cccc5ccccc45)sc2CC3)c1	34*	HuH7 TTR inh=-17;TTR up confirm=1
CC(=O)Nc1ccc(S(=O)(=O)N(Cc2ccco2)CC2CCCO2)cc1 (stereo not drawn)	-1
COc1ccc(NC(=O)CSCc2ccc(C#N)cc2)c(OC)c1	2
COc1cccc(Sc2cc(N3CCOCC3)nc(-c3ccccc3)n2)c1	-2
Cc1ccc(C(=O)NCCNC(=O)c2ccc(C)nc2)cc1	1
COCCNC(=O)C1Cc2c(-c3ccc(NC(C)=O)cc3)ccnc2O1 (stereo not drawn)	-1
CSc1ccccc1NC(=O)CN(C)CC(=O)Nc1ccccc1C(F)(F)F	12*	HuH7 TTR inh=-19;TTR up confirm=0
COc1ccc(C(F)(F)F)cc1NC(=O)C(OC(=O)CNC(=O)c1ccccc1)c1ccccc1 (stereo not drawn)	1
CNc1ccccc1/C(O)=C(\C#N)C(=O)NCc1cccs1	-2
O=C1CCCN1C(=O)CSc1nnnn1-c1ccccc1	-1
CCCCOc1ccc(C(=O)NC2CCCCN(Cc3ccc(C)cc3)C2=O)cc1 (stereo not drawn)	-2
C[C@]12C(=O)N(c3cccc(Cl)c3)C(=O)N1[C@@H]1c3ccccc3OC[C@@H]1[C@H]2c1ccccc1	3
Cc1ccc(Nc2ccc([N+](=O)[O-])cn2)cc1Cl	1
COc1ccc(N2CCN(CCCNC(=O)Cn3c(=O)c4cccn4c4cccnc43)CC2)c(OC)c1	-1
Cc1cc(NCCO)c2cc(O)ccc2n1	6
C[C@H]1[C@H](c2ccccc2)Oc2cccc(NCCc3ccccc3)c2S(=O)(=O)N1Cc1cccc(Cl)c1	1
SMILES	TTR transcr act	others
Cc1ccc(SCCN2CCC(O)CCC2=O)cc1 (stereo not drawn)	23*	HuH7 TTR inh=-9;TTR up confirm=0
Cc1nn2c3ccccc3n(CCN3CCCCC3)c2nc1=O	11*	HuH7 TTR inh=-9;TTR up confirm=-1
C=CCNC(=S)Nc1sc2c(c1C(=O)OCC)CC(C)(CC)OC2 (stereo not drawn)	0
Cc1ccc2c(c1)N(C(C)C(=O)NCc1ccc3c(c1)OCO3)C(=O)CO2 (stereo not drawn)	-3
O=C(OCc1cn(Cc2ccccc2)nn1)N1CCOCC1	2
O=C(Nc1sc2c(c1-c1nc3ccccc3s1)CCNC2)C(F)(F)F	0
CC(C)(C)OC(=O)NCCc1ccccc1/C=C/S(=O)(=O)NCc1ccccc1	-1
COCCSc1ccccc1C(=O)N1CCCC(C)C1 (stereo not drawn)	21*	HuH7 TTR inh=-26;TTR up confirm=0
O=C(Nc1ccc(F)cc1)OCc1cn(Cc2ccc(F)c(F)c2)nn1	-1
O=C(Cc1cccc(C(F)(F)F)c1)NCc1ccc(Cl)cc1	1
C[C@@H]1CN([C@@H](C)CO)C(=O)CCCn2nncc2CO[C@H]1CN(C)C(=O)Nc1ccc(N2CCN(C)CC2)cc1	3
Cc1sc2ncnc(Nc3ccccc3)c2c1C	15*	HuH7 TTR inh=-8;TTR up confirm=0
COc1ccc(CNC(=O)C2CCCN2S(=O)(=O)c2ccc(Cl)cc2)cc1 (stereo not drawn)	13*	HuH7 TTR inh=-12;TTR up confirm=0
O=C(CSc1ncccc1C(=O)O)c1ccc2ccccc2c1	12*	HuH7 TTR inh=-17;TTR up confirm=1
C#CCNC(=O)C[C@H]1C[C@@]2(C(=O)OC)C(=C[C@H](COCc3ccccc3)O[C@@H]2C)N(Cc2ccco2)C1=O	0
CCc1cccc(NS(=O)(=O)c2ccc3c(c2)NC(=O)CC(=O)N3)c1	0
O=c1[nH]n(CCO)c(=O)c2cccnc12	1
COC(=O)C[C@H]1CC[C@@H]2[C@H](COc3ccc(NC(=O)c4cnccn4)cc3C(=O)N2C)O1	0
COC(=O)C[C@H]1CC[C@@H]2[C@H](COc3ccc(NC(=O)NCc4ccccc4)cc3C(=O)N2C)O1	5
O=C(NCc1ccccc1)OC1CCC12CCC(c1ccccc1)CC2 (stereo not drawn)	1
O=C(Nc1ccc(F)cc1)OCc1cn(Cc2cccc(C(F)(F)F)c2)nn1	-1
COc1ccc(N2CCN(C(=O)CCc3nnc4ccc(N5CCCC5)nn34)CC2)cc1	2
